Here are results for 40 compounds from ChEMBL document CHEMBL1157539, “Thousands of chemical starting points for antimalarial lead identification” (Nature, 2010).

The test relates to Plasmodium falciparum. Briefly: GSK_TCMDC: Inhibition of Plasmodium falciparum 3D7 in whole red blood cells, using parasite LDH activity as an index of growth. Test compounds present at 2uM. The format is functional.
By Inhibition is commonly meant the drop in the measured response relative to a control, in per cent. As to `O=C(Nc1cccc(-c2cccc(-c3nc4ccccc4[nH]3)c2)c1)Nc1ccc(F)c(F)c1F`, the Inhibition worked out at 98%. Consider `COc1ccc2ncc(F)c([C@@H](O)CN3CCC(NCc4cc(C#N)c5c(c4)CCO5)CC3)c2n1`, for which the Inhibition is given as 92%. With `COc1cc(F)c2ncc(Cl)c([C@H](O)CN3CCC(NCc4cc5c(cn4)OCCO5)CC3)c2c1.Cl` the figure was 100%; with `CN(C)/C(=N/C(=N)NCc1ccc(Cl)c(Cl)c1)NCCCCCCN/C(=N\C(=N)NCc1ccc(Cl)c(Cl)c1)N(C)C`, 93%. With `O=C(/C=C/c1ccc2ccccc2c1)NCCCCCN1CCC(c2c[nH]c3ccccc23)CC1` the figure was 90%; with `Cc1noc(C)c1-c1cccc(CNCc2cccc(-c3csc(-c4nc5ccccc5[nH]4)c3)c2)c1.O=C(O)C(F)(F)F`, 100%; with `O=C(N[C@@H](CC1CCCCC1)C(=O)NCCN1CCCCC1)c1ccc(O)c(-c2ccc(Cl)c(Cl)c2)c1`, 97%.

In turn, `COc1cc2c(cc1S(=O)(=O)c1ccc(NC(=O)c3cc4ccccc4s3)cc1)CCN(C)CC2` registered an Inhibition of 100%.

The compound `CCCCN1CCCC[C@H]1[C@@H](O)c1ccnc2ccc(OCC)cc12` showed an Inhibition of 100%. In turn, `Nc1nc2c(cnn2CCCCCCCP(=O)(O)O)c(=O)[nH]1` yielded an Inhibition of 94%. Regarding `Clc1ccc(Cc2nc3ccccc3[nH]2)cc1Cl`, the Inhibition came out at 98%.

In the case of `Cc1cc2c(cc1C(F)(F)F)N(C(=O)Nc1cc(C(=O)NCCN(C)C)cc(C(F)(F)F)c1)CC2`, the Inhibition is reported as 100%.

Compound `COC(=O)[C@@H](NC(=O)[C@@H](Nc1ccc(C#N)c2ccccc12)C(C)(C)C)c1ccc(O)cc1` showed an Inhibition of 100%.

Compound `COc1ccccc1C1CCN(CCCCNC(=O)c2ccc(NC(=O)c3ccc(Cl)cc3)cc2)CC1` registered an Inhibition of 95%. On to `COc1cccc2cc(C(=O)N[C@@H](CC(C)C)C(=O)N[C@H](/C=N/NC(=O)OC(C)(C)C)CC(=O)OC(C)(C)C)oc12`, for which the Inhibition is listed as 85%. The compound `CC1(C)N=C(N)N=C(N)C1c1ccc(Cl)cc1.Cl` (stereo not given) displayed an Inhibition of 96%. As for `O=C(Nc1cncc(NC(=O)c2ccc(Cl)c(Cl)c2)c1)c1ccc(Cl)c(Cl)c1`, the Inhibition was 100%. The compound `Cc1cc(=NN=Cc2ccc(Cl)cc2)c2cccc(C)c2[nH]1` registered an Inhibition of 100%. In turn, `COc1ccc2nccc(N(C)CC3(O)CCN(CCc4ccc5c(c4)NC(=O)CS5)CC3)c2n1.Cl` returned an Inhibition of 91%. `OC(CNc1ccnc(Nc2ccccc2)n1)c1cccc(C(F)(F)F)c1` (stereo not given) came in with an Inhibition of 100%. In the case of `O=C(Cc1cccnc1)N(Cc1ccc(-c2ccc(CNCc3cccnc3)cn2)cc1)C1CCN(Cc2ccccc2)CC1.O=C(O)C(F)(F)F` it was 93%.

`Cc1ccc(/C=C/C(=O)N2CCC(CCN3CCC(c4c[nH]c5ccccc45)CC3)CC2)cc1C` yielded an Inhibition of 94%.

In the case of `CCCSc1nc2c(c(=O)n1CCc1ccccc1)C1(CCCC1)Cc1ccccc1-2`, the Inhibition turned out to be 99%. For the compound `Cc1cccc2nc(-c3ccc(-c4ccc(CN5CCN(CCN6CCOCC6)CC5)cc4)s3)[nH]c12.O=C(O)C(F)(F)F`, the Inhibition is on record as 100%. Compound `CC1CC(NCCCNc2cc(=O)c3ccccc3[nH]2)c2c(Cl)c(Cl)cc(Cl)c21` (stereo not given) registered an Inhibition of 87%. The compound `CCCCN(CCCC)CCC(O)C(=Cc1ccc(Cl)cc1Cl)c1ccc(C(F)(F)F)cc1N` (stereo not given) returned an Inhibition of 100%.

Consider `O=C(Nc1ccc(C(=O)N2CCN(CCN3CCN(c4cccc(C(F)(F)F)c4)CC3)CC2)cc1)c1cc(Cl)cc(Cl)c1`, for which the Inhibition was found to be 100%. In the case of `Cn1cccc1C(=O)Nc1cccc(-c2nn3ccccc3c2-c2ccnc(Nc3ccc4c(c3)OCCO4)n2)c1`, the Inhibition was 95%. In the case of `COc1ccc(C(=O)CCC(=O)N(Cc2ccc(-c3ccc(CNCCc4ccc(S(C)(=O)=O)cc4)cn3)cc2)C2CCN(Cc3ccccc3)CC2)cc1F.O=C(O)C(F)(F)F`, the Inhibition was 99%. With `COc1cccc(COCC(O)CN(CCc2ccccn2)C(=O)c2ccccc2F)c1` (stereo not given) the figure was 97%. For the compound `Cc1cc(Oc2ccc(-n3ccnc3)cc2)nc(N2CCN(CCCN3CCCC3)CC2)n1.O=C(O)C(F)(F)F`, the Inhibition was 90%. With `O=C(Nc1cccc(-c2ccc(CN3CCC(O)CC3)cc2)c1)c1cccc(Cl)c1.O=C(O)C(F)(F)F` the figure was 96%; with `CCC(CO)NCC(O)Cn1c2ccc(Cl)cc2c2cc(Cl)ccc21` (stereo not given), 96%. In the case of `CCN(CC)c1ccc2nc(N)nc(N)c2c1Cl.Cl` it was 92%; in that of `CCCC(C)NC(=O)/C=C/c1ccccc1-c1cccc(OC)c1` (stereo not given), 87%. In the case of `O=C(NC1CCCCCC1)C1CCCN(C(=O)c2ccc(O)c(-c3ccc(Cl)c(Cl)c3)c2)C1` (stereo not given), the Inhibition was determined as 98%.

Compound `CCOCCCNc1nc2cc(OC)c(OC)cc2c2nc(-c3ccccc3)nn12` returned an Inhibition of 96%.

With `CC(=O)Nc1ncc(C(=O)Nc2cccc(-c3cccc(-c4nc5cc(F)ccc5[nH]4)c3)c2)s1`, the Inhibition came out at 100%. Compound `CC(C)CC(=O)NC1CCN(Cc2c(-c3cccs3)nc3ccccc3c2C(=O)N[C@@H](C)C2CCCCC2)CC1` came in with an Inhibition of 96%. `O=C(c1ccc(Cl)cc1)N1CCCC(C(=O)N(Cc2nnc(-c3ccccc3Cl)o2)C2CC2)C1` (stereo not given) came in with an Inhibition of 95%.
